In PubChem BioAssay (NCI) one finds growth data, which are given here for eight molecules.

Some test systems named below: HCT-15 colon; HT29 colon; SNB-75 CNS; SNB-19 CNS; U251 CNS; PC-3 prostate; SK-MEL-5 melanoma; UACC-62 melanoma; LOX IMVI melanoma; SK-MEL-28 melanoma; SK-MEL-2 melanoma; EKVX NSCLC; SN12C renal; UO-31 renal; TK-10 renal; ACHN renal; CAKI-1 renal; A498 renal; CCRF-CEM leukemia; MOLT-4 leukemia.
Holding throughout (experiment): NCI-60 one-dose screen, 48 h (100 = growth as untreated, 0 = no growth, -100 = all killed)
Details in all cases: 10 µM unless noted

Structures are written as SMILES. This is part of a sample that, as a whole, favours compounds with a hit. Of some 83,000 tested, about 20% had one in any assay.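 How to read the values: 0–100, growth inhibition (40 = 60% inhibited); 0, no net growth; -100 to 0, cell death (-40 = 40% of starting cells died; -100 = all dead).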 Values without a mark were called inactive. The source made the active and inactive calls. The calls were made as follows: active = growth percent below 10; inactive = the rest.

As to `CS(=O)(=O)c1c(Nc2ccccc2)n[nH]c1N`, the growth in the assay with HCT-15 colon is 101%; in the assay on HT29 colon it was 97.3%; in the assay with SNB-75 CNS, 114%; with SNB-19 CNS, 91.1%; in the assay on U251 CNS it was 105%; in the assay with PC-3 prostate it was 82.5%. Further, the growth is 101% in the assay on SK-MEL-5 melanoma; 92.4% with UACC-62 melanoma; 89.8% in the assay on LOX IMVI melanoma; 106% in the assay on SK-MEL-28 melanoma; 113% with SK-MEL-2 melanoma; 116% in the assay with EKVX NSCLC. Also, the growth in the assay on SN12C renal was 95%; in the assay with UO-31 renal, 96.4%; in the assay on TK-10 renal, 90.2%; in the assay with ACHN renal, 102%; in the assay on CAKI-1 renal it was 105%; with A498 renal it was 115%. The growth in the assay with CCRF-CEM leukemia was 91.1%; in the assay with MOLT-4 leukemia it was 98.6%.
Consider `CC(=O)C1=C(O)C=C2Oc3c(C(=O)/C=C/c4cc(C(F)(F)F)cc(C(F)(F)F)c4)c(O)c(C)c(O)c3[C@]2(C)C1=O`, for which the growth in the assay on HCT-15 colon was -73% (active); in the assay with HT29 colon, -42.4% (active); in the assay with SNB-75 CNS, -28.3% (active); in the assay with SNB-19 CNS, -17.5% (active); with U251 CNS, -48.1% (active); in the assay with PC-3 prostate, -8.91% (active). Also, the growth in the assay on SK-MEL-5 melanoma was -93.9% (active); in the assay with UACC-62 melanoma it was -64.8% (active); in the assay with LOX IMVI melanoma, -85.4% (active); in the assay with SK-MEL-28 melanoma, -72.4% (active); in the assay with SK-MEL-2 melanoma, -49.7% (active); in the assay with EKVX NSCLC, -33.9% (active). For the same molecule, the growth in the assay with SN12C renal is -34.1% (active); in the assay on UO-31 renal, -31.4% (active); in the assay on TK-10 renal, -32.5% (active); with ACHN renal it was -75.7% (active); in the assay on CAKI-1 renal, 5.35% (active); in the assay on A498 renal it was -87.7% (active). Also, the values for the growth in the assay with CCRF-CEM leukemia and with MOLT-4 leukemia were -18.1% (active) and -14.1% (active), respectively.
Turning to `CC/C=C\C[C@H](O)C/C=C1/C(=O)C=C[C@@H]1C/C=C\CCCC(=O)NC`, the growth in the assay with HCT-15 colon was -28.4% (active); in the assay with HT29 colon, 0.814% (active); in the assay on SNB-75 CNS, 62.5%; in the assay with SNB-19 CNS, 22.5%; with U251 CNS, -8.98% (active); in the assay with PC-3 prostate, 13.6%. The growth in the assay on SK-MEL-5 melanoma was -94.5% (active); in the assay with UACC-62 melanoma, -45.3% (active); in the assay on LOX IMVI melanoma, -72.2% (active); in the assay with SK-MEL-28 melanoma it was -17.1% (active); in the assay with SK-MEL-2 melanoma, 16.1%; in the assay with EKVX NSCLC it was 23.8%. Also, the growth is -3.66% (active) in the assay with SN12C renal; -76.8% (active) in the assay with UO-31 renal; -8.31% (active) in the assay with TK-10 renal; -86.1% (active) in the assay with ACHN renal; 4.85% (active) in the assay on CAKI-1 renal; 56.1% with A498 renal. Besides, the results for the growth in the assay on CCRF-CEM leukemia and in the assay on MOLT-4 leukemia were -14.6% (active) and -14.1% (active), respectively.
With `COc1cc2c(cc1O)CCc1cc(O)cc(OC)c1-2`, the growth in the assay with HCT-15 colon is 90.7%; with HT29 colon, 95.6%; in the assay with SNB-75 CNS, 91.9%; with SNB-19 CNS, 98%; in the assay with U251 CNS, 91.3%; with PC-3 prostate, 93.6%. Further, the growth is 98.5% in the assay with SK-MEL-5 melanoma; 87.2% in the assay on UACC-62 melanoma; 93.5% in the assay on LOX IMVI melanoma; 100% in the assay on SK-MEL-28 melanoma; 88.6% with SK-MEL-2 melanoma; 92.7% in the assay on EKVX NSCLC. Also, the growth was 89.4% with SN12C renal; 95.3% with UO-31 renal; 126% in the assay with TK-10 renal; 95.4% in the assay with ACHN renal; 94.8% with CAKI-1 renal; 79.4% in the assay with A498 renal. For the same molecule, the values for the growth with CCRF-CEM leukemia and in the assay with MOLT-4 leukemia were 70.7% and 74.7%, respectively.
On to `COc1ccc2nc3cc(Cl)ccc3c(NCCNCC(O)CO)c2c1` (stereo not given), for which the growth in the assay on HCT-15 colon was 73.4%; in the assay on HT29 colon it was 6.37% (active); in the assay with SNB-75 CNS, 42.1%; in the assay with SNB-19 CNS, 35.7%; with U251 CNS it was 17.3%; in the assay with PC-3 prostate it was 21.4%. The growth with SK-MEL-5 melanoma was 35.3%; in the assay with UACC-62 melanoma, 11%; in the assay on LOX IMVI melanoma, -55.2% (active); with SK-MEL-28 melanoma, 30.8%; in the assay on SK-MEL-2 melanoma, 27.9%; in the assay on EKVX NSCLC it was 42%. The growth in the assay on SN12C renal was 5.37% (active); in the assay with UO-31 renal, 48.9%; in the assay on TK-10 renal, 32.3%; with ACHN renal, 26.8%; with CAKI-1 renal, 71.9%; in the assay on A498 renal, 8.45% (active). Further, the growth is 25% in the assay with CCRF-CEM leukemia and 12.7% with MOLT-4 leukemia.
As to `CC/C=C\C[C@H](O)C/C=C1/C(=O)C=C[C@@H]1C/C=C\CCCC(=O)NC(C)C`, the growth is -33.9% (active) in the assay with HCT-15 colon; -29.6% (active) with HT29 colon; 68% in the assay on SNB-75 CNS; 31.8% with SNB-19 CNS; 2.26% (active) with U251 CNS; 16.4% in the assay with PC-3 prostate. Besides, the growth in the assay on SK-MEL-5 melanoma is -69.8% (active); with UACC-62 melanoma, -61% (active); in the assay with LOX IMVI melanoma it was -46.9% (active); with SK-MEL-28 melanoma, 4.94% (active); in the assay with SK-MEL-2 melanoma it was 28.8%; in the assay with EKVX NSCLC, 28.4%. Also, the growth was -11.1% (active) with SN12C renal; -61.8% (active) in the assay with UO-31 renal; -0.347% (active) in the assay on TK-10 renal; -82.5% (active) in the assay with ACHN renal; -0.696% (active) in the assay with CAKI-1 renal; 98.5% in the assay with A498 renal. For the same molecule, the values for the growth in the assay on CCRF-CEM leukemia and in the assay on MOLT-4 leukemia were -13% (active) and -17.7% (active), respectively.
Take `COc1c2ccccc2c(OC)c2[nH]c(=O)ccc12`: the growth with HCT-15 colon was 22.1%; in the assay with HT29 colon, 46.6%; with SNB-75 CNS it was -21.3% (active); with SNB-19 CNS, 12.2%; with U251 CNS, 28.4%; in the assay on PC-3 prostate, 67%. For the same molecule, the growth is -96.7% (active) in the assay with SK-MEL-5 melanoma; -6.37% (active) in the assay on UACC-62 melanoma; 12.1% with LOX IMVI melanoma; 25.4% in the assay on SK-MEL-28 melanoma; 64.2% with SK-MEL-2 melanoma; 27.8% in the assay with EKVX NSCLC. In addition, the growth was 40.5% in the assay with SN12C renal; 59.9% with UO-31 renal; 110% in the assay with TK-10 renal; 65.1% with ACHN renal; 81% in the assay with CAKI-1 renal; 48.3% with A498 renal. For the same molecule, the growth in the assay on CCRF-CEM leukemia was -58.7% (active); with MOLT-4 leukemia, 69.4%.
For the molecule `COc1cc(OC)c(/C=C/S(=O)(=O)Cc2ccc(OC)c(N)n2)c(OC)c1`, the growth with HCT-15 colon was 7.7% (active); in the assay on HT29 colon, -9.76% (active); with SNB-75 CNS, 40.5%; with SNB-19 CNS, 35.8%; in the assay on U251 CNS it was 8.02% (active); in the assay on PC-3 prostate it was 26.8%. For the same molecule, the growth was -31.2% (active) in the assay with SK-MEL-5 melanoma; 42.3% in the assay on UACC-62 melanoma; 9.35% (active) with LOX IMVI melanoma; 53.7% with SK-MEL-28 melanoma; 8.32% (active) in the assay on SK-MEL-2 melanoma; 37.3% in the assay on EKVX NSCLC. In addition, the growth in the assay with SN12C renal is 24.3%; in the assay on UO-31 renal, 31.9%; in the assay with TK-10 renal, 33.7%; with ACHN renal, 28.3%; in the assay with CAKI-1 renal it was 25.5%; with A498 renal it was -1.72% (active). Also, the growth is 9.98% (active) with CCRF-CEM leukemia and 2.56% (active) with MOLT-4 leukemia.
